Consider 28 compounds from PubChem BioAssay (NCI).

About 83,000 compounds went through this panel and 20% of them were active in at least one assay; those are over-represented in the sample as a whole.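 A percent growth of 40 corresponds to 60% growth inhibition; 0 means no net growth; -100 means all cells died. Active threshold: below 10.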 Calls of active or inactive are those of the source.

The experiment concerns HL-60(TB) leukemia. Description: NCI-60 one-dose screen, 48 h (100 = growth as untreated, 0 = no growth, -100 = all killed). The following applies: 10 µM unless noted.
With `Clc1ccc(-c2nc(-c3c[nH]c4ncccc34)cs2)cc1`, the growth was 87.4% [100 µM] (inactive).
Then `O=C(Nc1ccc(-n2cc(-c3ccncc3)c(-c3ccc(Cl)c(O)c3)n2)cc1)c1cc(Cl)cc(Cl)c1`, with 8.45% (active); and `COc1ncnc2c1cnn2C`, with 114% (inactive).
Then `O=C(Nc1ccc2c(c1)OCO2)C(=O)c1c[nH]c2cc(F)ccc12`, with 53.5% (inactive); and `CCN1C(=O)N(CC)C2C1NN=c1s/c(=C\c3ccc(OC)cc3)c(=O)n12` (stereo not drawn), with -45.9% (active); and `O=[N+]([O-])c1ccc(N=Nc2c(NNc3ccc([N+](=O)[O-])cn3)cc(S(=O)(=O)O)c3ccccc23)nc1`, with 94.9% (inactive).
Next, `Oc1ccc(N=Cc2ccccc2O)cc1`: 63.3% (inactive); `COC(=O)[C@H](Cc1cn(C)cn1)NC(=O)[C@@H](NC(=O)Nc1cc(C(F)(F)F)cc(C(F)(F)F)c1)C(C)C`: -73.5% [100 µM] (active).
In the case of `CCCC(C)(C)COC(=O)c1cccc(N)c1`, the growth was 57.8% (inactive).
As to `CC(=O)Oc1csc(N(C(C)=O)c2cc(C(=O)O)cc(C(=O)O)c2)n1`, the growth is 113% (inactive).
Then `Cc1oc2nc[nH]c(=O)c2c1C(=O)/C=C/c1ccc(Cl)cc1Cl`, with 7.83% (active); and `CCn1cc(C(=O)N/N=C/c2cccc(F)c2)c(=O)c2cc(F)c(N3CCNC(C)C3)c(F)c21` (stereo not drawn), with 65.5% (inactive).
Consider `CN1C(=O)N(C)C2C1NN=c1s/c(=C\c3ccccc3F)c(=O)n12` (stereo not drawn), for which the growth was -46.5% (active).
Then `O=C1/C(=C/c2cccc(F)c2)CN(C(=O)C(Cl)Cl)C/C1=C\c1cccc(F)c1`, with -41.6% (active); and `O=S(=O)(Nc1cccc(Cl)c1)c1ccc(-c2cnc(C3CC3)o2)cc1`, with 2.04% (active); and `CC1Cc2c(ncnc2-n2cnc3ccccc32)N(C)c2ccccc21` (stereo not drawn), with 15.9% (inactive).
With `COc1c(Cl)cc(Cl)c2ccc(C=C3C(=O)N(C)C(=O)N(C)C3=O)nc12`, the growth was 98.1% (inactive).
Next, `COc1ccc2c(c1)CC[C@@H]1[C@@H]2CC[C@]2(C)[C@@H](O)C(=O)C[C@@H]12`: 108% (inactive); `CN1CCC(=C2c3ccccc3C=Cc3ccccc32)CC1`: 85.1% (inactive); `CC(=O)[C@H]1CC[C@]2(C)[C@@H]1CC[C@@H]1[C@@]3(C)C/C(=C/c4cccnc4)C(=O)C(C)(C)[C@@H]3CC[C@]12C`: 8.47% (active).
Regarding `CO[C@H]1CC(O[C@@H]2/C(C)=C/C[C@@H]3C[C@@H](C[C@]4(C=C[C@H](C)[C@@H](C5CCCCC5)O4)O3)OC(=O)[C@@H]3C=C(C)[C@@H](O)[C@H]4OC/C(=C\C=C\[C@@H]2C)[C@]43O)O[C@@H](C)C1O[C@H]1C[C@H](OC)[C@@H](O)[C@H](C)O1` (stereo partly drawn), the growth is -50.5% (active).
With `Cn1ncc(CC(=O)O)c1-n1nnc2cc(Cl)ccc2c1=O`, the growth is 97.2% (inactive).
In the case of `COc1ccc(-c2cc(-c3ccc(Cl)cc3)c(C#N)c(=O)n2CCCCCC(=O)Nc2ccccc2N)cc1`, the growth was -14.5% (active).
Then `Clc1cccc(Cl)c1/C=C/c1cc(/C=C/c2c(Cl)cccc2Cl)[nH]n1`, with 12.6% (inactive); and `Cc1ccc2c(c1)ncn2-c1ncnc2c1CC(C)c1ccccc1N2C` (stereo not drawn), with -36.2% (active); and `O=C(Oc1ccccc1)c1ccccc1Cl`, with 76.4% (inactive).
As for `O=C(N=c1oc2ccccc2cc1-c1cc2ccccc2[nH]1)Nc1ccc(Cl)cc1`, the growth is 78.6% (inactive).
Take `COc1cc2cc(NCc3ccc(Cl)cc3)nc(C)c2cc1OC`: the growth is 31.3% (inactive).
